From PubChem
VDR inhibitor: inhibitors of human vitamin D receptor | VDR-SRC2-3 peptide fluorescence polarization, 2 h | Potency, µM, actives largely listed as inhibitors | 0.93% of 400,000 active | AID 504847
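VDR–SRC2-3 interaction, FP format. Cmpds 23 nl via pintool, brief spin, 2 h ambient incubation.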
PLK1 PBD block: blocks phosphopeptide binding to human PLK1 polo-box domain; Plk1 PBD binding of FITC phosphopeptide, fluorescence polarization; Potency, µM, actives largely listed as inhibitors; 2.8% of 360,000 active; also: series mostly up to about 57 µM; nearly all actives have a fitted effect of over 65% in size
Target sequence (P53350 whole entry, looked up, the tested form may be a part): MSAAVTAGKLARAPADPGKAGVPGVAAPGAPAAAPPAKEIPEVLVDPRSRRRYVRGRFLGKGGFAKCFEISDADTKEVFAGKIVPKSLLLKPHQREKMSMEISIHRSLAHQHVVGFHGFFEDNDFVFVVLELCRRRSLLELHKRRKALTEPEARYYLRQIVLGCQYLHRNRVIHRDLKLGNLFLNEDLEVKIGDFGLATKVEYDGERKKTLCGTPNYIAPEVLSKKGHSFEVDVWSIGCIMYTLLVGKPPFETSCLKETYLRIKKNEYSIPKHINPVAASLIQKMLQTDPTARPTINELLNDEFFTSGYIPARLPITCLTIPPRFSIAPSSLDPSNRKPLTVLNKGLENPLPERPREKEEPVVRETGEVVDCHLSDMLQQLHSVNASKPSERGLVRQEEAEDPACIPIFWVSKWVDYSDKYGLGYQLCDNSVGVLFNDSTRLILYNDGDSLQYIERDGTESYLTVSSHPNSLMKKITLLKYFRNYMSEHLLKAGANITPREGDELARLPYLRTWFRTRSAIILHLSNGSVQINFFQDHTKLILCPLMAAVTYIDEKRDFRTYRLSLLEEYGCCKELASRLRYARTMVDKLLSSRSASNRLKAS
CCT chaperon mod: cytosolic chaperonin activity modulation | activity change, % (concentration not given with the values), hits read low | purified chaperonin ATPase assay, HTRF ADP detection, 30 min | 0.3% of 360,000 active; in the data active = activity change below about -30%
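TRiC at 40 or 20 nM final (batch-dependent) in 30 mM Tris pH 7.4, 100 mM KCl, 5 mM MgCl2, 1 mM DTT, with compound at single 76 uM and 10 uM ATP, 30 min at 37 deg C. ADP detected by HTRF Transcreener, 665/615 ratio.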
Sfp inh: blocks B. subtilis Sfp PPTase activity | Potency, µM, actives largely listed as inhibitors | 3.5% of 310,000 active | Q9F4F7 | Biochemical Sfp PPTase activity, qHTS | AID 1490;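 also: the enzyme is Sfp with the accession as filed and its product quenches rhodamine fluorescence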
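Buffer: 50 mM Hepes-Na pH 7.6, 10 mM MgCl2, 0.01% Nonidet P-40, 0.01% BSA. Enzyme 15 nM, pre-exposed to compound 15 min; substrates then added and fluorescence change tracked over 30 min.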
MmCpn inh: M. maripaludis TRiC chaperonin inhibition | 0.031% of 330,000 active | purified Mm-Cpn ATPase, ADP Transcreener TR-FRET | Potency, µM (doses to about 76.9 µM), hits mostly inhibitors; also: nearly all actives have a fitted effect of over 80% in size
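Reaction buffer contained 30 mM Tris pH 7.4, 100 mM KCl, 5 mM MgCl2 and 1 mM DTT. Mm-CPN (25 nM final) hydrolysed 10 uM ATP over 30 min at 37°C; ADP was read by HTRF.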
G9a inh: G9a (human) methyltransferase inhibition | G9a H3K9 monomethylation, AlphaScreen, 2 h | AID 504332 | Q96KQ7 | 8.8% of 350,000 active | Potency, µM (titrated, usually from 102 µM), actives largely listed as inhibitors; also: nearly all actives have a fitted effect of over 75% in size
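G9a (20 nM) preincubated 15 min RT with compounds, then 500 nM biotinylated H3K9 peptide and 20 uM SAM added; 2 h RT reaction. Monomethyl-H3K9 product detected by AlphaScreen with anti-H3K9me1 antibody, streptavidin donor and anti-rabbit IgG acceptor beads.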
Numbers stand for hits; [ ] = remark or other dose. Compounds with a hit are over-represented: about 10% of the library has one in this group of screens. Unless noted, calls follow the shape of the dose curve; as a rule, active = well fitted curve in the direction sought with a large enough effect; inconclusive = small, poorly fitted or top-dose-only effect, or another doubt; inactive = no such curve, though single readings can be large; an effect the other way counts as inactive or inconclusive.

Results for CCOC(=O)C1=C(C)NC(=O)NC1c1c(C)nn(-c2ccccc2)c1Cl (configuration not stated) ?
VDR inhibitor: inactive; PLK1 PBD block: inactive; CCT chaperon mod: inactive; Sfp inh: 20µM; MmCpn inh: inactive; G9a inh: 1.1µM

Results for CC1CCCCN1Cc1c(O)ccc2c(=O)c(-c3nc4ccccc4s3)coc12 (configuration not stated) ?
VDR inhibitor: inactive; PLK1 PBD block: 21µM; CCT chaperon mod: inactive; Sfp inh: inactive; MmCpn inh: inactive

What do the screens show for `O=C(N/N=C\c1ccccc1O)c1ccccc1O`?
VDR inhibitor: inactive; Sfp inh: inactive

How did O=C(Nc1nc2ccccc2s1)C1CCCN1S(=O)(=O)c1ccc(Cl)cc1 (configuration not stated) do in these assays?
VDR inhibitor: inactive; PLK1 PBD block: inactive; CCT chaperon mod: inactive; Sfp inh: inactive; MmCpn inh: inactive; G9a inh: inactive

What do the screens show for `Cc1ccc2c(c1)N(C(=O)c1ccc(F)cc1)C(C)(C)CC2(C)c1ccccc1` (configuration not stated)?
VDR inhibitor: inactive; G9a inh: inactive

What do the screens show for `O=c1[nH][nH]c(=S)n1C1CCCCC1`?
VDR inhibitor: 35.5µM; PLK1 PBD block: 2.99µM; CCT chaperon mod: inactive; Sfp inh: 2.82µM; MmCpn inh: inactive; G9a inh: 1.12µM

How did CC(=O)c1cccc(NC(=O)c2cccc(NC(=O)c3ccco3)c2)c1 do in these assays?
VDR inhibitor: inactive; PLK1 PBD block: inactive; CCT chaperon mod: inactive; Sfp inh: inactive; MmCpn inh: inactive; G9a inh: 44.7µM

Results for CCOC(=O)C1=C(c2ccccc2)N=c2s/c(=C\c3ccco3)c(=O)n2C1c1cccs1 (configuration not stated) ?
VDR inhibitor: inactive; PLK1 PBD block: inactive; CCT chaperon mod: inactive; Sfp inh: 50.1µM; MmCpn inh: inactive; G9a inh: inconclusive

Results for COc1ccc(CNC(=O)CSc2ncn[nH]2)cc1 ?
VDR inhibitor: inactive; PLK1 PBD block: inactive; CCT chaperon mod: inactive; Sfp inh: inactive; MmCpn inh: inactive; G9a inh: 2.82µM

How did COc1cccc(/C=N/Nc2ncnc3c2[nH]c2ccc(C)cc23)c1OC do in these assays?
VDR inhibitor: inactive; PLK1 PBD block: inactive; CCT chaperon mod: inactive; Sfp inh: inactive; MmCpn inh: inactive; G9a inh: 56µM

What do the screens show for `Cc1oc2ccc(O)c(CN3CCCCCC3)c2c1C(=O)Nc1cccc(C(F)(F)F)c1`?
VDR inhibitor: inactive; G9a inh: inactive

How did O=C1/C(=C\c2ccc(Br)cc2)SC(=S)N1NS(=O)(=O)c1ccccc1 do in these assays?
VDR inhibitor: inactive; PLK1 PBD block: 21µM; CCT chaperon mod: inactive; Sfp inh: inactive; MmCpn inh: inactive; G9a inh: inactive

Results for COc1cc([N+](=O)[O-])ccc1-c1ccc(/C=N/NC(=O)c2ccccc2O)o1 ?
Sfp inh: inactive; MmCpn inh: inactive; G9a inh: inconclusive

How did COC(=O)c1scc(-c2ccc(C)cc2)c1S(=O)(=O)N1CCN(c2ccc(C)cc2C)CC1 do in these assays?
VDR inhibitor: inactive; G9a inh: inactive

What do the screens show for `CCCOCc1ccc(O)c2ncccc12`?
VDR inhibitor: inactive; PLK1 PBD block: inactive; CCT chaperon mod: inactive; Sfp inh: inactive; MmCpn inh: inactive; G9a inh: inactive

How did COc1cc(N=Nc2c(C)n(C)n(-c3ccccc3)c2=O)ccc1N do in these assays?
VDR inhibitor: inactive; PLK1 PBD block: inactive; CCT chaperon mod: inactive; Sfp inh: inactive; MmCpn inh: inactive; G9a inh: 50.1µM

Results for COc1cc(C(=O)NCC(c2ccc(N(C)C)cc2)N2CCc3ccccc32)cc(OC)c1OC (configuration not stated) ?
VDR inhibitor: inactive; G9a inh: 17.8µM

Results for N#Cc1nc(COc2ccc(Br)cc2)oc1NCCCn1ccnc1 ?
VDR inhibitor: inactive; PLK1 PBD block: inactive; CCT chaperon mod: inactive; Sfp inh: inactive; MmCpn inh: inactive; G9a inh: 40µM
